Where “and” joins values, the source holds several entries; their conditions need not be identical. Equal entries are not always repeated. Records with an inconclusive call do not appear. Calls of active or inactive are those of the source. Unless noted, the call rests on the fitted dose curve.
What was measured:
[1] = qHTS assay for small molecule agonists of retinoid X receptor alpha signaling (AID 588544); conditions: HEK293T RXRa-UAS-bla, beta-lactamase reporter, 18 h; 530 nm emission;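 on activation: 0% = DMSO basal wells and 100% = reference agonist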
[2] = biological target: Retinoic acid receptor RXR-alpha (Homo sapiens) (UniProt P19793); assay: as above; conditions: HEK293T RXRa-UAS-bla, beta-lactamase reporter, 18 h; series mostly up to 76.7 µM
[3] = biological target: Thyroid hormone receptor beta (Homo sapiens) (UniProt P10828); assay: qHTS assay for small molecule agonists of thyroid hormone receptor beta signaling (AID 588545); conditions: TR-UAS-bla GripTite HEK 293, beta-lactamase ratio, agonist mode, 18 h, percent of T3 response, DMSO as zero; series mostly up to 76.7 µM;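 further: 0% = DMSO only and 100% = 10 nM T3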
In short: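 Efficacy and EC50 values derive from Hill fits of qHTS titration data, normalized to 10 nM T3 and DMSO-only wells. HEK 293 reporter cells were stimulated for 18 hrs at 37 C, with beta-lactamase activity measured by CCF4 fluorescence.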

[4] = qHTS assay for small molecule antagonists of retinoid X receptor alpha signaling (AID 588546; active means well fitted inhibition curve with a large enough effect in the signal ratio, with a control signal flat, not every such curve was filed as active; the % refers to the signal ratio;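 further: cells stimulated with 9-cis-retinoic acid as agonist; on the % scale 0 is the no-effect control and ±100 the full control effect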); conditions: HEK293T RXRa-UAS-bla, beta-lactamase ratio, antagonist mode; measured here: W530 green channel, cytotoxicity proxy
In short: (§1)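 Beta-lactamase reporter inhibition, read as CCF4 fluorescence ratio (ex 405, em 460/530 nm) after 2 h at RT. HEK293T UAS-bla cells, 2500/well, were stimulated with 9-cis-RA at 500 or 100 nM final alongside test compound for 18 h at 37 C.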

[5] = biological target: Retinoic acid receptor RXR-alpha (Homo sapiens) (UniProt P19793); assay: as above; conditions: HEK293T RXRa-UAS-bla, beta-lactamase ratio, antagonist mode
In short: as §1

[6] = biological target: Thyroid hormone receptor beta (Homo sapiens) (UniProt P10828); assay: qHTS assay for small molecule antagonists of thyroid hormone receptor beta signaling (AID 588547; active means well fitted inhibition curve with a large enough effect in the signal ratio, with a control signal flat, not every such curve was filed as active; the % refers to the signal ratio;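 further: cells stimulated with 0.4 nM T3 agonist during compound exposure; on the % scale 0 is the no-effect control and ±100 the full control effect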); conditions: TR-UAS-bla HEK293, beta-lactamase ratio, antagonist mode, 18 h
In short: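 TR-UAS-bla GripTite HEK293 cells in 2% charcoal/dextran FBS medium were preincubated 4 h at 37 C, given compound (0.59 nM to 92 uM) plus 0.4 nM T3 (final) for 18 h, then CCF4 for 2 h at RT; Hill fit gave IC50.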

[7] = biological target: Voltage-gated inwardly rectifying potassium channel KCNH2 (Homo sapiens) (UniProt Q12809); assay: qHTS Assay for Small Molecule Inhibitors of the Human hERG Channel Activity (AID 588834; active means well fitted inhibition curve with a large enough effect;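 further: top concentration of the series differs between compounds; on the % scale 0 is the no-effect control and ±100 the full control effect; lower thallium flux fluorescence means stronger hERG block; nearly all actives have a fitted effect of over 50% in size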); conditions: U2OS BacMam hERG, FluxOR thallium flux fluorescence; series mostly up to 92.2 µM
In short: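 Concentration-response qHTS measuring drop in thallium-sensitive dye signal. U2OS cells carrying BacMam hERG; compound exposure ~10 min, then stimulation buffer and 2 min read at 1 sec intervals.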

[8] = qHTS assay for small molecule activators of the p53 signaling pathway (AID 651743; active means well fitted activation curve with a large enough effect in the signal ratio, not every such curve was filed as active; the % refers to the signal ratio; further: % of control where 0% means no effect); conditions: HCT-116 p53RE-bla, beta-lactamase FRET ratio, 16 h; stronger effect = higher value
In short: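 Cell-based beta-lactamase reporter (p53 response elements, HCT-116 background). After a 5-hour preincubation, cells received compound for 16 hours at 37 C; substrate development ran 2 hours at room temperature.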

[9] = qHTS assay for small molecule activators of the nuclear factor-kappa B (NF-kB) signaling pathway (AID 651749; active means well fitted activation curve with a large enough effect in the signal ratio; the % refers to the signal ratio; further: % of control where 0% means no effect); conditions: NF-kB-bla ME-180 cells, beta-lactamase FRET ratio, 16 h; stronger effect = higher value
In short: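 Screening used 2,000 ME-180 reporter cells per well exposed to pinned compound (23 nL) or DMSO; after 16 hr at 37C, beta-lactamase expression under NF-kB control was assessed through FRET.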

Sequence of Voltage-gated inwardly rectifying potassium channel KCNH2 (Homo sapiens) (Q12809 whole entry, looked up): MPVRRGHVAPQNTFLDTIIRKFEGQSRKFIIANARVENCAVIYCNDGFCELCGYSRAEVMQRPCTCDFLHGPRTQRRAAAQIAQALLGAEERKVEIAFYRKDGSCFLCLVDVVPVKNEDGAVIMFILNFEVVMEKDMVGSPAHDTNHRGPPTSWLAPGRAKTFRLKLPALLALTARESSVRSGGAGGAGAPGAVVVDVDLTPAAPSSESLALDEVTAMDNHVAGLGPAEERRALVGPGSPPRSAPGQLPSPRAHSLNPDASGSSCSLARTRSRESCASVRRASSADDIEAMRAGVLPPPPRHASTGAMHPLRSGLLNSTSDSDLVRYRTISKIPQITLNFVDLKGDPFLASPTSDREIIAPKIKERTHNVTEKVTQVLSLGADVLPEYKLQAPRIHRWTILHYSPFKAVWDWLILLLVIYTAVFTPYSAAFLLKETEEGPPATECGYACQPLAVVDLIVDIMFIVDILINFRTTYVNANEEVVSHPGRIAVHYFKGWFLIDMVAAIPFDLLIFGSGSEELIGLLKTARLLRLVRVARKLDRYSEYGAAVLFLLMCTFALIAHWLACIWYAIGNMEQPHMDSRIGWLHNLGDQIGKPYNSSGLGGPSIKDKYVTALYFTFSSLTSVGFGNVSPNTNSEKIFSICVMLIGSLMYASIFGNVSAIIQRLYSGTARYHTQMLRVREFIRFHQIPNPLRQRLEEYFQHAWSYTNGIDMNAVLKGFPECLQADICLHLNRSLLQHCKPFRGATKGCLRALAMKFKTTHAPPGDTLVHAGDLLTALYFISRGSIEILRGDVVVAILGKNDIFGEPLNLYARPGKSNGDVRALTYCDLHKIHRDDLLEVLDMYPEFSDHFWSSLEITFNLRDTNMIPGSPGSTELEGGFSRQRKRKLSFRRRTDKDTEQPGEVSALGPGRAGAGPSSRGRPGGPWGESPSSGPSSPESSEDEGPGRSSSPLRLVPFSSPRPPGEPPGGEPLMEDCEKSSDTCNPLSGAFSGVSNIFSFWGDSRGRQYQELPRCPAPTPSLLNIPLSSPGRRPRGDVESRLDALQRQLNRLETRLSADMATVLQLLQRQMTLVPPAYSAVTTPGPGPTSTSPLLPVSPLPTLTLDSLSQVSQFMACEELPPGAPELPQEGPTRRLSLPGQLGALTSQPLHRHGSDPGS
Sequence of Retinoic acid receptor RXR-alpha (Homo sapiens) (P19793 whole entry, looked up): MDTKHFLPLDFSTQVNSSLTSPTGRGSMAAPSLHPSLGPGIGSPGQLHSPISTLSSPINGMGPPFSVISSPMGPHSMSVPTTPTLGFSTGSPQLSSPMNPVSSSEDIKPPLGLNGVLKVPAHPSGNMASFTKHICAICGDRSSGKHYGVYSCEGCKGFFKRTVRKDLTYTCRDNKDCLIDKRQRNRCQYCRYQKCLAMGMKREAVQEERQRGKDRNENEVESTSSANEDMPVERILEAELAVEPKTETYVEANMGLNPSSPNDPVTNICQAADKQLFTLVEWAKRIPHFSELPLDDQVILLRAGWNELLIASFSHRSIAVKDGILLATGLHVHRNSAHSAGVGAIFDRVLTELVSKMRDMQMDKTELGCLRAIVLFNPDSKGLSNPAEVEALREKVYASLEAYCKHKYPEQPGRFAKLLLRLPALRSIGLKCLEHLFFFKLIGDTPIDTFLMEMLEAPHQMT
Sequence of Thyroid hormone receptor beta (Homo sapiens) (P10828 whole entry, looked up): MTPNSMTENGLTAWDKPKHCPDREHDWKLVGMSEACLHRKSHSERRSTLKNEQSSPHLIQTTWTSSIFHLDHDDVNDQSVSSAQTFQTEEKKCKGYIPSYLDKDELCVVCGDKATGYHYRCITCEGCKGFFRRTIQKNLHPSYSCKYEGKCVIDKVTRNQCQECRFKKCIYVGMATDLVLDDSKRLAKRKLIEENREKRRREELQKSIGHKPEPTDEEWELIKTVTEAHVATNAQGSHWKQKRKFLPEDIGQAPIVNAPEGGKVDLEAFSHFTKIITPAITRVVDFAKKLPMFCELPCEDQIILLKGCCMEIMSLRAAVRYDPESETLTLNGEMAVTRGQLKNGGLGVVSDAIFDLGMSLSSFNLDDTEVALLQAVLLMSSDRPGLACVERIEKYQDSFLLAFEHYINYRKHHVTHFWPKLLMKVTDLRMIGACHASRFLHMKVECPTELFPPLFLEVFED

In the case of C=CCCC, the max response [1] is reported as -12.1%, the outcome [2] is reported as “inactive” and the outcome [3] is reported as “inactive”. For the same compound, the max response [4] was 2.87%, the max response [5] was 8.21% (inactive) and the activity change % (negative = inhibition) [6] was 20.1% (inactive). The Potency [7] was “inactive”, the activation [8] was -0.508% (inactive) and the activation [9] was -0.388% (inactive).

For O=C(O)c1ccc(CO)o1, the max response [1] was -7.5%, the outcome [2] was “inactive” and the outcome [3] was “inactive”. The max response [4] was -4.49%, the max response [5] was -4.1% (inactive) and the activity change % (negative = inhibition) [6] was -7.49% (inactive). For the same compound, the Potency [7] was “inactive”, the activation [8] was -2.63% (inactive) and the activation [9] was 0.608% (inactive).

For O=[N+]([O-])c1ccc(CCO)cc1, the max response [1] was -1.7%, the outcome [2] was “inactive” and the outcome [3] was “inactive”. The max response [4] was -0.777%, the max response [5] was 2.63% (inactive) and the activity change % (negative = inhibition) [6] was 3.64% (inactive). For the same compound, the Potency [7] was “inactive”, the activation [8] was -2.15% (inactive) and the activation [9] was -0.318% (inactive).

With C=CCCCCCCC=C the max response [1] was -11.6%, the outcome [2] was “inactive” and the outcome [3] was “inactive”. For the same compound, the max response [4] was -1.72%, the max response [5] was -6.51% (inactive) and the activity change % (negative = inhibition) [6] was -6.39% (inactive). For the same compound, the Potency [7] was “inactive”, the activation [8] was 0.568% (inactive) and the activation [9] was -0.256% (inactive).

In the case of N#CCc1ccccc1[N+](=O)[O-], the max response [1] is reported as -1.87%, the outcome [2] is reported as “inactive” and the outcome [3] is reported as “inactive”. The max response [4] was 20.6%, the max response [5] was -6.12% (inactive) and the activity change % (negative = inhibition) [6] was -13.4% (inactive). The Potency [7] was “inactive”, the activation [8] was -2.66% (inactive) and the activation [9] was -0.713% (inactive).

For CCOc1cc(OCC)c(C(C)=O)cc1OCC, the max response [1] was 4.48%, the outcome [2] was “inactive” and the outcome [3] was “inactive”. For the same compound, the max response [4] was 1.94%, the max response [5] was 7.64% (inactive) and the activity change % (negative = inhibition) [6] was -7.72% (inactive). The Potency [7] was “inactive”, the activation [8] was -3.93% (inactive) and the activation [9] was 2.04% (inactive).

In the case of Cc1ccc([N+](=O)[O-])c(N)c1, the max response [1] is reported as 3%, the outcome [2] is reported as “inactive” and the outcome [3] is reported as “inactive”. The max response [4] was -20.5%, the max response [5] was -4.21% (inactive) and the activity change % (negative = inhibition) [6] was -0.142% (inactive). The Potency [7] was “inactive”, the activation [8] was -3.31% (inactive) and the activation [9] was -0.448% (inactive).

In the case of C=C(C)C(=O)OC, the max response [1] is reported as -17.1%, the outcome [2] is reported as “inactive” and the outcome [3] is reported as “inactive”. The max response [4] was -11.6%, the max response [5] was -3.12% (inactive) and the activity change % (negative = inhibition) [6] was -1.4% (inactive). For the same compound, the Potency [7] was “inactive”, the activation [8] was -0.845% (inactive) and the activation [9] was -2.84% (inactive).

With c1ccc2n[nH]nc2c1 the max response [1] was -15.8%, the outcome [2] was “inactive” and the outcome [3] was “inactive”. The max response [4] was -16.6%, the max response [5] was -7.97% (inactive) and the activity change % (negative = inhibition) [6] was -7.43% (inactive). The Potency [7] was “inactive”, the activation [8] was -4.32% (inactive) and the activation [9] was 1% (inactive).

With CC(C)C=O the max response [1] was 3.23%, the outcome [2] was “inactive” and the outcome [3] was “inactive”. The max response [4] was -14.5%, the max response [5] was 8.49% (inactive) and the activity change % (negative = inhibition) [6] was -10% (inactive). For the same compound, the Potency [7] was “inactive”, the activation [8] was 0.787% (inactive) and the activation [9] was -1.3% (inactive).

In the case of Nc1c(Cl)cc(Cl)cc1Cl, the max response [1] is reported as -8.9%, the outcome [2] is reported as “inactive” and the outcome [3] is reported as “inactive”. For the same compound, the max response [4] was 1.94%, the max response [5] was 4.53% (inactive) and the activity change % (negative = inhibition) [6] was 14.8% (inactive). For the same compound, the Potency [7] was “inactive” and the activation [8] was -0.29% (inactive).

In the case of O=C(O)c1ccc(Cl)cc1Cl, the max response [1] is reported as -11.4%, the outcome [2] is reported as “inactive” and the outcome [3] is reported as “inactive”. For the same compound, the max response [4] was -6.82%, the max response [5] was 2.21% (inactive) and the activity change % (negative = inhibition) [6] was -8.73% (inactive). The Potency [7] was “inactive”, the activation [8] was -4.73% (inactive) and the activation [9] was -0.499% (inactive).

For Nc1cccc(N)c1, the max response [1] was 0.0667%, the outcome [2] was “inactive” and the outcome [3] was “inactive”. For the same compound, the max response [4] was 1.75%, the max response [5] was -3.92% (inactive) and the activity change % (negative = inhibition) [6] was -1.36% (inactive). For the same compound, the Potency [7] was “inactive”, the activation [8] was -1.04% (inactive) and the activation [9] was -0.628% (inactive).

For CC=C(Cl)Cl, the max response [1] was -16.9%, the outcome [2] was “inactive” and the outcome [3] was “inactive”. The max response [4] was -7.38%, the max response [5] was -5.31% (inactive) and the activity change % (negative = inhibition) [6] was -14.6% (inactive). The Potency [7] was “inactive”, the activation [8] was -2.14% (inactive) and the activation [9] was -0.14% (inactive).

With Cc1ccccc1C#N the max response [1] was -8.62%, the outcome [2] was “inactive” and the outcome [3] was “inactive”. For the same compound, the max response [4] was -10.7%, the max response [5] was 15.6% (inactive) and the activity change % (negative = inhibition) [6] was 4.81% (inactive). For the same compound, the Potency [7] was “inactive” and the activation [8] was -0.804% (inactive).

With CCN(CC)c1cccc(O)c1 the max response [1] was -9.19%, the outcome [2] was “inactive” and the outcome [3] was “inactive”. The max response [4] was 6.69%, the max response [5] was 9.83% (inactive) and the activity change % (negative = inhibition) [6] was 4.53% (inactive). For the same compound, the Potency [7] was “inactive”, the activation [8] was -0.279% (inactive) and the activation [9] was 0.251% (inactive).

With Cc1ccco1 the max response [1] was -10.8%, the outcome [2] was “inactive” and the outcome [3] was “inactive”. The max response [4] was -5.98%, the max response [5] was 5.14% (inactive) and the activity change % (negative = inhibition) [6] was 12.3% (inactive). The Potency [7] was “inactive”, the activation [8] was 2.07% (inactive) and the activation [9] was -0.364% (inactive).

With O=C(O)c1ccc(C(=O)O)cc1 the max response [1] was -16.5% and -21.7%, the outcome [2] was “inactive” and the outcome [3] was “inactive”. The max response [4] was -3.66% and -13.6%, the max response [5] was 1.97% (inactive) and -1.47% (inactive) and the activity change % (negative = inhibition) [6] was -2.68% (inactive) and 4.87% (inactive). The Potency [7] was “inactive”, the activation [8] was -0.449% (inactive) and 6.06% (inactive) and the activation [9] was 0.423% (inactive) and -1.36% (inactive).

For BrC/C=C/CBr, the max response [1] was 2.54%, the outcome [2] was “inactive” and the outcome [3] was “inactive”. For the same compound, the max response [4] was -0.458%, the max response [5] was -9.94% (inactive) and the activity change % (negative = inhibition) [6] was 15.3% (inactive). For the same compound, the Potency [7] was “inactive”, the activation [8] was 0.265% (inactive) and the activation [9] was 0.2% (inactive).

For C1CCCC1, the max response [1] was -15.2%, the outcome [2] was “inactive” and the outcome [3] was “inactive”. For the same compound, the max response [4] was -15.6%, the max response [5] was -5.52% (inactive) and the activity change % (negative = inhibition) [6] was -1.41% (inactive). The Potency [7] was “inactive” and the activation [8] was -0.131% (inactive).

For C=C(C)C(=O)OCC(C)C, the max response [1] was -16.8%, the outcome [2] was “inactive” and the outcome [3] was “inactive”. For the same compound, the max response [4] was -5.76%, the max response [5] was -6.82% (inactive) and the activity change % (negative = inhibition) [6] was 1.27% (inactive). For the same compound, the Potency [7] was “inactive”, the activation [8] was -1.84% (inactive) and the activation [9] was 1.27% (inactive).

For c1ccc(Oc2ccccc2)cc1, the max response [1] was -5.86% and -5.26%, the outcome [2] was “inactive” and the outcome [3] was “inactive”. For the same compound, the max response [4] was -2.47% and -11.6%, the max response [5] was -1.69% (inactive) and -4.15% (inactive) and the activity change % (negative = inhibition) [6] was 13.9% (inactive) and 3.24% (inactive). The Potency [7] was “inactive”, the activation [8] was -0.263% (inactive) and 10.2% (inactive) and the activation [9] was -0.173% (inactive) and -1.25% (inactive).

Source: PubChem BioAssay (NCATS)
